“And” between values parts separate entries of the source, which are not always exact repeats. Equal values may be shown once. Where a name gives a salt, the structure may show the parent alone.
Experiments:
Assay in all cases: cell viability relative to vehicle control; higher = less cytotoxic
Details in all cases: 10 µM
K562 = system: K562
In short: (§1)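 Each screen used CRISPR-edited mutant and wild-type clones from four leukaemia lines. Compounds were acoustically dispensed at a single 10 µM dose, and CellTiter-Glo luminescence was read after 48 h with the supernatant first removed. Viability was analysed in Genedata Screener and given as percent of the on-plate vehicle control.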

MARIMO = system: MARIMO
In short: as §1

MOLM14 = system: MOLM14
In short: as §1

OCI-AML2 = system: OCI-AML2
In short: as §1

Row | Structure (SMILES) | cell viability (K562; SRSF2 genotype: SRSF2 P95H/wt) | cell viability (K562; SRSF2 genotype: SRSF2 wt/wt) [%] | cell viability (MARIMO; SRSF2 genotype: SRSF2 P95H/wt) [%] | cell viability (MARIMO; SRSF2 genotype: SRSF2 wt/wt) [%] | cell viability (MOLM14; SRSF2 genotype: SRSF2 P95H/wt) [%] | cell viability (MOLM14; SRSF2 genotype: SRSF2 wt/wt) [%] | cell viability (OCI-AML2; SRSF2 genotype: P95H/wt) [%] | cell viability (OCI-AML2; SRSF2 genotype: wt/wt) [%]
1 | CCn1c(=O)c2c(nc(/C=C/c3ccc(OC)c(OC)c3)n2C)n(CC)c1=O [Istradefylline (KW-6002)] | 90.7% and 83.8% | 85.1 | 81.1 | 95.3 | 96.5 | 97.6 | 117 | 92.4
2 | C=CCC(=NOS(=O)(=O)O)S[C@@H]1O[C@H](CO)[C@@H](O)[C@H](O)[C@H]1O (stereo in doubt) [Sinigrin] | 96.4% and 104% | 99.7 | 93.4 | 96.4 | 94.1 | 97.8 | 101 | 101
3 | CC(=O)OCC(=O)[C@@]1(O)CC[C@H]2[C@@H]3CCC4=CC(=O)CC[C@]4(C)[C@H]3C(=O)C[C@@]21C [Cortisone acetate (Cortone)] | 110% and 108% | 118 | 118 | 109 | 112 | 112 | 117 | 109
4 | N=C1CCCN1Cc1[nH]c(=O)[nH]c(=O)c1Cl [Tipiracil hydrochloride] | 101% and 109% | 104 | 109 | 112 | 110 | 105 | 102 | 94.7
5 | COc1cc(OC)c(/C=C/S(=O)(=O)Cc2ccc(OC)c(NCC(=O)O)c2)c(OC)c1 | 16.5% and 39% | 35.6 | 5.99 | 9.46 | 0.51 | 0.74 | 1.32 | 2.98
6 | NC1(C(=O)N[C@@H](CCO)c2ccc(Cl)cc2)CCN(c2ncnc3[nH]ccc23)CC1 | 82.6% and 83.6% | 79 | 66.6 | 67.1 | 28.5 | 33.3 | 59.8 | 55.8
7 | Brc1ccc2[nH]ccc2c1 [5-Bromoindole] | 107% and 100% | 107 | 95.7 | 98 | 99.5 | 103 | 102 | 115
8 | O=C(Nc1cc2cc[nH]c2cn1)c1ccccc1 | 45.9% and 44.5% | 43 | 43.3 | 45.8 | 49.3 | 51.1 | 38.6 | 39.3
9 | COc1cc2ncnc(Sc3nnc(C)s3)c2cc1OC | 52.4% and 59.1% | 73.6 | 42 | 42.1 | 5.68 | 3.57 | 3.76 | 16.7
10 | COc1ccc(C[C@@H]2c3cc(Oc4cc(C[C@@H]5c6cc(O)c(OC)cc6CCN5C)ccc4O)c(OC)cc3CCN2C)cc1 [Isoliensinine] | 50.4% and 50.8% | 61.2 | 10.2 | 16.6 | 2.24 | 1.04 | 0.44 | 0.95
11 | CC[C@H]1OC(=O)C[C@@H](O)[C@H](C)[C@@H](O[C@@H]2O[C@H](C)[C@@H](O[C@H]3C[C@@](C)(O)[C@@H](O)[C@H](C)O3)[C@H](N(C)C)[C@H]2O)[C@@H](CC=O)C[C@@H](C)C(=O)/C=C/C(C)=C/[C@@H]1CO[C@@H]1O[C@H](C)[C@@H](O)[C@@H](OC)[C@H]1OC [Tylosin] | 99.6% and 98.3% | 102 | 106 | 109 | 101 | 105 | 105 | 112
12 | NC(=O)c1noc([C@H](CCCC2CCCCC2)CC(=O)NO)n1 | 92.1% and 88.7% | 83.8 | 61.7 | 68.3 | 76.3 | 80.6 | 15.1 | 40.7
13 | CC[C@H](C)C(=O)O[C@H]1C[C@H](O)C=C2C=C[C@H](C)[C@H](CC[C@@H](O)C[C@@H](O)CC(=O)O)[C@H]21 [Pravastatin sodium] | 103% and 97.3% | 92.3 | 95.2 | 103 | 104 | 102 | 91 | 105
14 | OCC(CO)N[C@H]1C[C@](O)(CO)[C@@H](O)[C@H](O)[C@H]1O [Voglibose] | 96.2% and 91.4% | 96.6 | 98.1 | 104 | 99.7 | 97.5 | 92.3 | 109
15 | Cc1ccc(Cl)cc1N(CC(=O)Nc1c(F)cccc1F)S(C)(=O)=O | 104% and 111% | 116 | 99.5 | 106 | 102 | 105 | 110 | 124
16 | CCCCCCCCC[C@H](O)CC(=O)CCc1ccc(O)c(OC)c1 [10-Gingerol] | 92.4% and 91.5% | 98.5 | 91.1 | 92.4 | 90 | 94 | 82.5 | 82.4
17 | O=C(O)c1c[nH]c2ccccc12 [Indole-3-carboxylic acid] | 103% and 92% | 100 | 97.8 | 110 | 94.3 | 101 | 92.3 | 114
18 | CCN(CC)CCN(Cc1ccc(-c2ccc(C(F)(F)F)cc2)cc1)C(=O)Cn1c(SCc2ccc(F)cc2)nc(=O)c2c1CCC2 | 0.31% and 0.26% | 0.26 | 0.34 | 0.46 | 0.23 | 0.24 | 0.22 | 0.29
19 | CC(C)OC(=O)C(C)(C)Oc1ccc(C(=O)c2ccc(Cl)cc2)cc1 [Fenofibrate (Tricor, Trilipix)] | 80.4% and 86.4% | 85.1 | 79.2 | 81.2 | 93.7 | 98.5 | 67.1 | 82.8
20 | Cc1oc2nc3c(c(NC(=O)CN4CCCC4=O)c2c1C)CCCC3 [Coluracetam] | 95.4% and 96.3% | 105 | 93.7 | 104 | 103 | 103 | 94.9 | 99.4

From the supplement of paper PMC10981050
